Reference: PubChem BioAssay (Tox21)
“And” between values parts separate entries of the source, which are not always exact repeats. Equal values may be shown once. Results filed as inconclusive are left out. Where a structure was tested more than once in an assay, its records may differ in their call. The source made the active and inactive calls. Unless noted, calls follow the shape of the dose curve; as a rule, active = well fitted curve in the direction sought with a large enough effect in the repeat runs; inconclusive = weak or mixed curves; inactive = no such curve, though single readings can be large; an effect the other way counts as inactive or inconclusive. Residues, ends and D or L forms follow the SMILES beside them.

How the values were obtained:
[1] = biological target: Thyrotropin receptor (Homo sapiens) (UniProt P16473); assay: qHTS assay to identify small molecule agonists of the thyroid stimulating hormone receptor (TSHR) signaling pathway (AID 1224843; calls by dose curve; also: nearly all actives have a fitted effect of over 45% in size)
Chain of Thyrotropin receptor (Homo sapiens) (P16473 whole entry, looked up): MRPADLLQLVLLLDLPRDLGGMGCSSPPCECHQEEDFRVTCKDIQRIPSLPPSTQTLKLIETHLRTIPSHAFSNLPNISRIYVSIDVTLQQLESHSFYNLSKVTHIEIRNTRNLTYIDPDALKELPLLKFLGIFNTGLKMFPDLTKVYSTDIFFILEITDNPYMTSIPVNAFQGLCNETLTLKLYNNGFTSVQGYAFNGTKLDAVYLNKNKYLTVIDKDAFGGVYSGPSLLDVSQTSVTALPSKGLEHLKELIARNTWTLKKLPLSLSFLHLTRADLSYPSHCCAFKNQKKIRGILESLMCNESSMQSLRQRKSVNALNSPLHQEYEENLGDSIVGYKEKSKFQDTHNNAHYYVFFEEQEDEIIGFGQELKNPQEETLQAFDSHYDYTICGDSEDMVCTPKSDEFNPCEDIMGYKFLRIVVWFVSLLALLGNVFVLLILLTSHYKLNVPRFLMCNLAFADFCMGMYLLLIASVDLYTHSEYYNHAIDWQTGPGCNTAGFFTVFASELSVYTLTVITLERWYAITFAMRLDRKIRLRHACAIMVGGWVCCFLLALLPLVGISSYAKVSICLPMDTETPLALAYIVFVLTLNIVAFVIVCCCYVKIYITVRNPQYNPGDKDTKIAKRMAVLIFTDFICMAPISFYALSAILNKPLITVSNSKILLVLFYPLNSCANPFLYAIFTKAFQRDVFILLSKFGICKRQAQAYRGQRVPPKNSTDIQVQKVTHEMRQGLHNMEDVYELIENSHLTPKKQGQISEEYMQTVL
Method in brief: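 Using 15 concentrations per compound in triplicate, cAMP production was monitored in TSHR-HEK293 cells after 30 min compound incubation at RT; HTRF reagents followed, with fluorescence intensity recorded after 1 h.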

[2] = qHTS assay to identify small molecule agonists of the hypoxia (HIF-1) signaling pathway - cell viability counter screen (AID 1224844; calls by dose curve; also: nearly all actives have a fitted effect of over 50% in size)
Method in brief: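 In this counter screen, HRE-bla ME-180 cell viability after 17 hrs of compound exposure at 37C was read by CellTiter-Glo luminescence, multiplexed with the beta-lactamase reporter measurement.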

[3] = qHTS assay to identify small molecule agonists of H2AX (AID 1224845; active = well fitted activation curve with a large enough effect in the signal ratio in the repeat runs, not every such curve was filed as active; the % refers to the signal ratio)
Method in brief: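 Wild-type CHO-K1 cells plated overnight, then exposed 3 hr at 37C to compounds at 15 concentrations (0.76% DMSO). Lysed, then HTRF anti-pH2AX(S139)-cryptate/anti-H2AX-d2 detection after 24 hr at room temperature; emissions 665 and 620 nm.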

[4] = qHTS assay to identify small molecule agonists of the hypoxia (HIF-1) signaling pathway (AID 1224846; active = well fitted activation curve with a large enough effect in the signal ratio in the repeat runs, not every such curve was filed as active; the % refers to the signal ratio)
Method in brief: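 ME-180 HRE-bla reporter cells; compounds in DMSO, 17 h at 37C; read-out beta-lactamase via CCF4-AM FRET.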

[5] = qHTS RealTime-Glo MT Cell Viability Assay in HepG2 cells - 24 hour (AID 1224867); also: nearly all actives have a fitted effect of over 50% in size
Method in brief: (§1)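 Luminescence read-out: viable HepG2 cells reduce a prosubstrate to a NanoLuc substrate, giving a signal proportional to live cell number. Reads taken at 0, 8, 16, 24, 32 and 40 h of compound exposure at 37 C.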

[6] = qHTS RealTime-Glo MT Cell Viability Assay in HEK293 cells - 32 hour (AID 1224868); also: top concentration of the series differs between compounds; nearly all actives have a fitted effect of over 50% in size
Method in brief: (§2)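 Nonlytic real-time viability readout: viable cells convert prosubstrate to NanoLuc substrate, giving luminescence proportional to live cell number. HEK293, 600 cells/well, compound added after 5 h, continuous culture at 37 C.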

[7] = A CellTox Green Cytotoxicity Assay to monitor cytotoxicity in HEK293 cells - 0 hour (AID 1224869); also: nearly all actives have a fitted effect of over 50% in size
Method in brief: (§3)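 Real-time, in one plate: 600 HEK293 cells/well with dead-cell DNA dye, pinned compound after 5 h, 37 C incubation over 40 h; viable cells give no appreciable fluorescence.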

[8] = qHTS RealTime-Glo MT Cell Viability Assay in HepG2 cells - 40 hour (AID 1224870); also: nearly all actives have a fitted effect of over 50% in size
Method in brief: (§4)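 HepG2 cells mixed with RealTime-Glo MT reagents (NanoLuc plus cell-permeant prosubstrate) were seeded at 600 cells/well, incubated 5 h at 37 C/5% CO2, then pinned with compounds in DMSO; nonlytic luminescence tracked viability during 40 h treatment.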

[9] = A CellTox Green Cytotoxicity Assay to monitor cytotoxicity in HEK293 cells - 40 hour (AID 1224871); also: nearly all actives have a fitted effect of over 45% in size
Method in brief: as §3

[10] = qHTS RealTime-Glo MT Cell Viability Assay in HEK293 cells - 16 hour (AID 1224872)
Method in brief: as §2

[11] = qHTS RealTime-Glo MT Cell Viability Assay in HepG2 cells - 8 hour (AID 1224873); also: nearly all actives have a fitted effect of over 55% in size
Method in brief: as §4

[12] = qHTS RealTime-Glo MT Cell Viability Assay in HEK293 cells - 40 hour (AID 1224874); conditions: RealTime-Glo luminescence; max response: stronger effect = lower value; also: nearly all actives have a fitted effect of over 50% in size
Method in brief: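 Kinetic, non-lysing viability readout. Seed HEK293 (600/well) with reagent, incubate 5 h at 37 C/5% CO2, pin 23 nL compound in DMSO, incubate at 37 C, read luminescence at 0, 8, 16, 24, 32, 40 h.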

[13] = A CellTox Green Cytotoxicity Assay to monitor cytotoxicity in HEK293 cells - 24 hour (AID 1224875); also: nearly all actives have a fitted effect of over 45% in size
Method in brief: as §3

[14] = A CellTox Green Cytotoxicity Assay to monitor cytotoxicity in HepG2 cells - 16 hour (AID 1224876); also: nearly all actives have a fitted effect of over 45% in size; also: potency is read from the fitted curve at half-maximal effect
Method in brief: (§5)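 Cytotoxicity was tracked as dead-cell DNA fluorescence in HepG2 cells treated with test compounds at 37 C; each time-point value comes from one kinetic series spanning 0, 8, 16, 24, 32 and 40 h.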

[15] = qHTS RealTime-Glo MT Cell Viability Assay in HepG2 cells - 32 hour (AID 1224877); also: nearly all actives have a fitted effect of over 55% in size
Method in brief: as §1

[16] = A CellTox Green Cytotoxicity Assay to monitor cytotoxicity in HepG2 cells - 24 hour (AID 1224878); also: nearly all actives have a fitted effect of over 45% in size; also: potency is read from the fitted curve at half-maximal effect
Method in brief: as §5

[17] = A CellTox Green Cytotoxicity Assay to monitor cytotoxicity in HepG2 cells - 40 hour (AID 1224879); also: nearly all actives have a fitted effect of over 40% in size; also: potency is read from the fitted curve at half-maximal effect
Method in brief: as §5

[18] = qHTS assay to identify small molecule agonists of H2AX - cell viability counter screen (AID 1224847; calls by dose curve; also: top concentration of the series differs between compounds; nearly all actives have a fitted effect of over 30% in size)
Method in brief: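 Compounds tested at 15 concentrations were incubated 3 hr at 37C with wild-type CHO-K1 cells; cellular ATP-based luminescence (CellTiter-Glo) indicated viability.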

[19] = qHTS assay to identify small molecule antagonists of the estrogen related receptor (ERR) signaling pathway from Tox21 library (AID 1224848); also: nearly all actives have a fitted effect of over 50% in size
Method in brief: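 Tox21 10K compounds in DMSO tested for ERR pathway antagonism in NTP's ERR cell line; 18 h, 37 C exposure; ONE-Glo luminescence.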

[20] = qHTS assay to identify small molecule agonists of the estrogen related receptor (ERR) signaling pathway from Tox21 library (AID 1224849; calls by dose curve; also: nearly all actives have a fitted effect of over 15% in size); conditions: ERR reporter cell line, ONE-Glo luciferase, 18 h
Method in brief: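 Luciferase activity in ERR pathway reporter cells served as the agonist readout; exposure lasted 18 h at 37 C, with ONE-Glo detection after 30 min at room temperature.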
% is scaled to controls: 0 for no effect and ±100 for the full control effect.

C/C=C/c1ccc(OC)cc1
inactive: outcome [1] | Potency [2] | outcome [3] | outcome [4] | Potency [5] | Potency [6] | outcome [7] | Potency [8] | Potency [9] | Potency [10] | outcome [11] | max response [12] -0.468% [middle of 4 runs] | Potency [13] | Potency [14] | Potency [15] | Potency [16] | Potency [17]

Nc1ccc(C(=O)O)cc1
inactive: outcome [1] | Potency [2] | outcome [3] | outcome [4] | outcome [18] | Potency [5] | Potency [6] | outcome [7] | Potency [9] | Potency [10] | outcome [11] | max response [12] -12% and -18.6% and -17.3% | Potency [13] | Potency [14] | Potency [15] | Potency [16] | Potency [17]

CCCCCCCCCCCCCCCC(=O)O
inactive: outcome [1] | Potency [2] | outcome [3] | outcome [4] | Potency [5] | Potency [6] | outcome [7] | Potency [9] | Potency [10] | outcome [11] | max response [12] -14.7% and -1.54% and -1.33% | Potency [13] | Potency [14] | Potency [15] | Potency [16] | Potency [17]

O=C(O)/C=C\C(=O)O
inactive: outcome [1] | Potency [2] | outcome [3] | outcome [4] | Potency [5] | Potency [6] | outcome [7] | Potency [9] | Potency [10] | outcome [11] | max response [12] 3.82% and 7.29% and 0.357% | Potency [13] | Potency [14] | Potency [15] | Potency [16] | Potency [17]

Cc1noc(NS(=O)(=O)c2ccc(N)cc2)c1C
inactive: outcome [1] | Potency [2] | outcome [3] | outcome [4] | Potency [5] | Potency [6] | outcome [7] | Potency [8] | Potency [9] | Potency [10] | outcome [11] | max response [12] 3.99% and 6.51% and 6.27% | Potency [13] | Potency [14] | Potency [15] | Potency [16] | Potency [17]

NS(=O)(=O)c1cc(C(=O)O)c(NCc2ccco2)cc1Cl
19.6 µM (active) and inactive: Potency [17]
inactive: outcome [1] | Potency [2] | outcome [3] | outcome [4] | Potency [19] | Potency [5] | Potency [6] | outcome [7] | Potency [9] | Potency [10] | outcome [11] | max response [12] -14.3% and -0.726% and 2.65% | Potency [13] | Potency [15]
22 µM (active) and inactive: Potency [14]
17.4 µM (active) and inactive: Potency [16]

COC(=O)[C@H](Cc1ccccc1)NC(=O)[C@@H](N)CC(=O)O (H-Asp-Phe-OMe)
inactive: outcome [1] | Potency [2] | outcome [3] | outcome [4] | outcome [18] | Potency [5] | Potency [6] | outcome [7] | Potency [8] | Potency [9] | Potency [10] | outcome [11] | max response [12] 0.561% and -0.312% and -3.38% | Potency [13] | Potency [14] | Potency [15] | Potency [16] | Potency [17]

O=c1cc[nH]c(=S)[nH]1
inactive: outcome [1] | Potency [2] | outcome [3] | outcome [4] | outcome [18] | Potency [19] | activity change, positive = activation ([20]; at 42.5 µM (top of the series)) 7.5% | activity change, positive = activation ([20]; at 92.4 µM (top of the series)) 16.5% and 3.21% | Potency [5] | Potency [6] | outcome [7] | Potency [9] | Potency [10] | outcome [11] | max response [12] 6.11% and 3.88% and 9.23% | Potency [13] | Potency [14] | Potency [15] | Potency [16] | Potency [17]

NC(=O)NC1NC(=O)NC1=O (stereo not given)
inactive: outcome [1] | Potency [2] | outcome [3] | outcome [4] | outcome [18] | Potency [5] | Potency [6] | outcome [7] | Potency [9] | Potency [10] | outcome [11] | max response [12] 4.83% and -16.4% and 0.282% | Potency [13] | Potency [14] | Potency [15] | Potency [16] | Potency [17]

CC(C)[C@@H]1CC[C@@H](C)C[C@H]1O
inactive: outcome [1] | Potency [2] | outcome [3] | outcome [4] | outcome [18] | Potency [5] | Potency [6] | outcome [7] | Potency [9] | Potency [10] | outcome [11] | max response [12] 3.82% [middle of 5 runs] | Potency [13] | Potency [14] | Potency [15] | Potency [16] | Potency [17]

O=C(O)c1cccnc1
inactive: outcome [1] | Potency [2] | outcome [3] | outcome [4] | Potency [5] | Potency [6] | outcome [7] | Potency [9] | Potency [10] | outcome [11] | max response [12] -0.0653% [middle of 4 runs] | Potency [13] | Potency [14] | Potency [15] | Potency [16] | Potency [17]

CCOc1ccc(NC(=O)CC(C)O)cc1 (stereo not given)
inactive: outcome [1] | Potency [2] | outcome [3] | outcome [4] | Potency [5] | Potency [6] | outcome [7] | Potency [8] | Potency [9] | Potency [10] | outcome [11] | max response [12] -0.988% and -3.57% and -1.9% | Potency [13] | Potency [14] | Potency [15] | Potency [16] | Potency [17]
